Results: PubChem BioAssay AID614 (Sanford-Burnham Center for Chemical Genomics, 2007)
Fewer than 10 of roughly 21,000 compounds were called active.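 The calls were made as follows: active = inhibition above 50% at the 20 µM single-dose screen; inactive = the rest.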 Not all results are given here.

Target: Alkaline phosphatase, tissue-nonspecific isozyme (Homo sapiens) (UniProt P05186)
Test: blockers of alkaline phosphatase TNAP activity – biochemical, colorimetric, phosphate release readout, primary screen (AID 614)
Conditions: purified TNAP, pNPP, malachite green phosphate absorbance; at 20 µM; active compounds read high

Chain of Alkaline phosphatase, tissue-nonspecific isozyme (Homo sapiens) (P05186 whole entry, looked up): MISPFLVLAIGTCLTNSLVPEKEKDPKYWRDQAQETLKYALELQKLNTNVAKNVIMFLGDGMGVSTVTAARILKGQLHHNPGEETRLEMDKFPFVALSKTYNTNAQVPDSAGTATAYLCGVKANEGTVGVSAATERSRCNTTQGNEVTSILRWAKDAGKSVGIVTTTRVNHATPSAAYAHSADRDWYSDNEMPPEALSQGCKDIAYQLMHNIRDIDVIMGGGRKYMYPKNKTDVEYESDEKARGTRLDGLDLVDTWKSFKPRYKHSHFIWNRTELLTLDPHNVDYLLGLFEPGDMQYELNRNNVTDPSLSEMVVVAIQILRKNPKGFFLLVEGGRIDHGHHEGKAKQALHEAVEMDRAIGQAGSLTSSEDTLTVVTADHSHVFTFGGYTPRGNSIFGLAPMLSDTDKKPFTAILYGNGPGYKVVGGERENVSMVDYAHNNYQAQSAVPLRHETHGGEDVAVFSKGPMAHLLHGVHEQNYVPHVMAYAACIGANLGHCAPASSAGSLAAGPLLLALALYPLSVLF

inhibition, inactive:
CN(C)CCCNc1c2c(c(C#N)c3nc4ccccc4n13)CCC2 0%, Cc1c(C(=O)OCc2cc(=O)n3cc(Br)ccc3n2)oc2ccccc12 -2.2%, Cc1ccc(Oc2ccc(N)cc2)cc1 15%, Cc1cc(N2CCCC2)n2nc(C)c(-c3ccccc3)c2n1 8.2%, CC(C)C1Cc2c(sc3c2c(=O)n(-c2ccccc2)c2nncn32)CO1 (stereo unspecified) 10.1%, COC(=O)c1cc(OC)c(OC)cc1NC(=O)C1CCCO1 (stereo unspecified) 6%, CC(=O)N1CCN(C(=O)Nc2cccc(C(F)(F)F)c2)CC1 -0.7%, CCCC(=O)Nc1ccc2c(c1)nc1n2CCSC1 3.5%, O=C(CSc1nnc(-c2ccoc2)o1)N1CCOCC1 -1.3%, c1cnc(NC2C3CC4CC(C3)CC2C4)nc1 (stereo unspecified) 3.8%, N#CC(C(N)=O)=C1CCC2(CC1)OCCCCO2 13.2%, Cc1ccc(S(=O)(=O)N2CCC(N3CCCCCC3)CC2)cc1 7%, COc1ccc(-c2nnc(SCC(=O)c3ccco3)n2-c2ccccc2)cc1 2.3%, O=C(c1cccc(S(=O)(=O)N2CCOCC2)c1)N1CCOCC1 6.8%, CCc1ccc(N2CC(C(=O)NC3=NCCS3)CC2=O)cc1 (stereo unspecified) -4.1%, COC(=O)[C@H](Cc1ccccc1)NC(=O)N1CC(C)OC(C)C1 (stereo partly specified) 6.7%, CC(C)OCCCNc1nc2c(c(=O)n(Cc3ccccc3F)c(=O)n2C)n1C 11.4%, N#Cc1c2c(c(-c3ccccc3)[nH]c1=O)CCCC2 9.6%, Cc1ccc(C(C(=O)NC2CCCC2)N(Cc2ccco2)C(=O)CCC(=O)Nc2ccccn2)cc1 (stereo unspecified) 7.3%, COc1c(O)cccc1-c1nnn(CCC(=O)OCC(=O)c2ccccc2)n1 2.2%, O=C(O)c1cscn1 4.2%, O=C(CSc1nnc(-c2ccccn2)n1-c1ccccc1)Nc1ccc2c(c1)OCO2 3.6%, COc1ccc(C(=O)Nc2ccc(S(=O)(=O)Nc3onc(C)c3C)cc2)cc1OC 0.4%, CCOC(=O)C1=C(C)NC(=O)N(C(C)=O)C1c1ccc(Cl)cc1 (stereo unspecified) 10%, O=C(NCCSc1ccccc1)c1ccco1 13.2%, CCc1nc2ccccc2n(CCOCCOCCn2c(=O)c(CC)nc3ccccc32)c1=O 8.8%, COc1cccc(N(CC(=O)Nc2cccc(N(C)S(C)(=O)=O)c2)S(C)(=O)=O)c1 0%, CS(=O)(=O)N1CCN(C(=O)c2cc3ccccc3oc2=O)CC1 11.1%, COc1ccc(CNC(=O)c2c(C)cc(=O)oc2C)cc1OC 11.6%, COc1ccc(-n2c(SCC(=O)OC(C)C)nnc2-c2ccccn2)cc1 7.8%, CCN(CC)S(=O)(=O)c1cccc(C(=O)Nc2ccccc2)c1 3.8%, Cc1cc(C)nc(SCc2nnc(SCC(=O)OC3CCCCC3)o2)n1 2.9%, CNC(=O)c1nnn(-c2ccccc2)c1C(=O)NC 6.4%, COC(=O)c1ccc(NC(=O)CSc2nnc(CNc3ccc(OC)cc3)n2C)cc1 -7.8%, CCc1nc2oc3ccccc3c(=O)c2c(=O)n1Cc1ccc(OC)cc1 6.6%, CCOC(=O)c1cc2cc(C)ccc2[nH]1 -8.6%
